Source: PubChem BioAssay
Marburg entry inh: qHTS for inhibitors of binding or entry into cells for Marburg Virus; 300,000 tested, 1.8% active; AID 540276, 2011; Marburg virus pseudotyped entry inhibition, cell reporter; Potency, µM (series often up to 37.8 µM), for the others: top-dose activity change, negative = inhibition, actives largely listed as inhibitors; calls by dose curve; tested in HEK293 cells; also: potency is read from the fitted curve at half-maximal effect
HCV inh: qHTS Assay for Inhibitors of Hepatitis C Virus (HCV); Huh7.5.1 HCVcc-Cre infection, luciferase reporter, 44 h; Potency, µM (top dose mostly 41.8 µM), for the others: at the top dose activity change, negative = inhibition, hits mostly inhibitors; 340,000 tested, 3.4% active; also: potency is read from the fitted curve at half-maximal effect
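1,000 cells/well; 4 h culture; + compound; + HCVcc-Cre (~0.5 moi); 44 h; luciferase substrate, RT 15 min; read 15 sec.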
Pf growth 96h: Primary qHTS for delayed death inhibitors of the malarial parasite plastid, 96 hour incubation; 320,000 tested, 6.9% active; AID 504834, 2011; P. falciparum luciferase reporter growth, 96 h; Potency, µM (highest dose often 28.7 µM), for inactives: at the highest dose activity change, negative = inhibition, most hits filed as inhibitors; also: potency is read from the fitted curve at half-maximal effect
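Erythrocytes infected with luciferase-expressing P. falciparum were dispensed at 2% hematocrit and 0.05% parasitemia (final), then incubated with compounds 96 hours at 37 C in 5% CO2. Luminescence after detection reagent addition reported growth.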
HCMV inh: qHTS Assay for inhibitors of the human cytomegalovirus (HCMV); HFF cells, HCMV-luciferase reporter, 72 h; active compounds read low; activity change, negative = inhibition, % at 57.5 µM; 410,000 tested, 4.5% active; in the data active = activity change below about -60%; inconclusive = no clear call, values can overlap the other calls; inactive = above about -39%
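HFF cells seeded 16 h at 37C, treated with compounds, infected with luciferase-reporter HCMV at MOI 1 PFU/cell; luciferase read at 72 h post infection, normalized to buffer-only and Salinomycin controls.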
Pf growth 48h: Primary qHTS for delayed death inhibitors of the malarial parasite plastid, 48 hour incubation. P. falciparum luciferase growth in erythrocytes, 48 h. Potency, µM (highest dose often 28.7 µM), for the others: top-dose activity change, negative = inhibition, hits mostly inhibitors. 310,000 tested, 5.9% active; also: potency is read from the fitted curve at half-maximal effect
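Read-out is firefly luciferase luminescence from an integrated reporter in P. falciparum, so falling signal marks reduced parasite growth. Infected erythrocytes were at 2% hematocrit and 0.1% parasitemia (final) in Albumax-supplemented RPMI 1640.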
Lassa entry inh: qHTS for Inhibitors of binding or entry into cells for Lassa Virus; 300,000 tested, 1.2% active; Potency, µM (top dose mostly 37.9 µM), without a hit: at the highest dose activity change, negative = inhibition, hits mostly inhibitors; Lassa virus pseudotype entry inhibition, cell reporter; calls by dose curve; tested in HEK293 cells; also: potency is read from the fitted curve at half-maximal effect; nearly all actives have a fitted effect of over 50% in size
* hit, by the source's call; i = inactive; u = inconclusive; x = no result shown; [ ] = another dose, or the depositor's remark. Sampled rows, rich in hits. Any-hit rate of the full collection: about 14%. Unless noted, calls follow the shape of the dose curve; as a rule, active = well fitted inhibition curve with a large enough effect; inconclusive = small, poorly fitted or top-dose-only effect, or another doubt; inactive = no such curve, though single readings can be large or run the other way. % is scaled to controls: 0 for no effect and ±100 for the full control effect.

SMILES	Marburg entry inh	HCV inh	Pf growth 96h	HCMV inh	Pf growth 48h	Lassa entry inh
C/C(CS(=O)(=O)c1ccc(Cl)c(Cl)c1)=N/NC(N)=S	7%[46.1 µM]	-18%	-28%	-70*	42%	-14%
O=C(CN1CCCC1)Nc1ccc(NC(=O)Nc2ccccc2Cl)cc1	23%	u	u	53	0%	28%
CCCNC(=O)C(C)n1c2ccccc2c2nc(=O)cc(C)n21 (stereo not drawn)	x	x	30%	x	x	x
Cc1cc(-n2c(SCC(=O)NCCC3=CCCCC3)nc3n[nH]c(C)c3c2=N)ccc1Cl	x	u	4.7µM*	-21	u	x
CCc1ccc(N2CC(C(=O)Nc3ccc(S(=O)(=O)N4CCOCC4)cc3)CC2=O)cc1 (stereo not drawn)	-23%	-26%	-8%	-25	u	-29%
CC(C)c1cccc(-c2csc(C(O)c3ccc(F)cc3)n2)c1 (stereo not drawn)	x	x	x	-3	x	x
COc1ccc(CNC(=O)c2oc3c(c2C)-c2nn(Cc4ccccc4Cl)cc2CC3)cc1	x	x	x	u	x	-13%[46.1 µM]
CC1=C(C(=O)Nc2cc(C)cc(C)c2)C2(CCCCC2)OC1=O	3%[46.1 µM]	x	x	16	x	26%[46.1 µM]
Cc1cccc(NS(=O)(=O)c2ccc(NC(=O)CN(c3cc([N+](=O)[O-])ccc3C)S(C)(=O)=O)cc2)c1	u	u	u	-3	u	u
O=C1CCC(=O)N1c1ccc(-c2nc3ccccc3s2)cc1	u	-2%	41%	21	i	29%[46.1 µM]
CC1CCCC(NC(=O)CN2C(=O)NC(c3ccccc3)(c3ccccc3)C2=O)C1C (stereo not drawn)	u	-37%	u	12	15µM*	u
Cn1c(=NC(=O)CS(=O)(=O)c2ccccc2)sc2ccccc21	-14%	-26%	39%	-16	75%	4%
CCc1ccccc1NC(=O)CSc1nnc(CC)c(CC)n1	x	x	x	u	x	-2%[46.1 µM]
Cc1ccc(CNC(=O)C23CN(Cc4ccccc4)CC2C(c2ccc([N+](=O)[O-])cc2)=NO3)o1 (stereo not drawn)	0%	-30%	u	69	u	x
COc1ccc(C2SCCN2C(=S)Nc2cccc(Cl)c2)cc1 (stereo not drawn)	-33%	u	2.1µM*	u	2.3µM*	u
O=C(Nc1ccccc1)c1ccccc1NS(=O)(=O)c1ccc(Cl)s1	20µM*	u	2%	-64*	u	u
CCOc1cc2c(cc1OC)C(NC(=O)c1ccco1)CC2=O (stereo not drawn)	2%[46.1 µM]	7%	34%	0	15%	2%[46.1 µM]
Cc1cc(N)n2nc(C)c(-c3ccc(Cl)cc3)c2n1	u	11µM*	-10%	-32	u	-10%
C/C(CC(=O)N1CCN(C=O)CC1)=N\NC(=O)c1ccc([N+](=O)[O-])cc1	x	10%	104%	-34	-26%	x
Cn1ncc(Cl)c1C(=O)NCc1ccc2c(c1)OCO2	x	u	39%	u	25%	x
CCC(C)(C)n1nnnc1C(c1cccc(C#N)c1)N1CCN(c2cc(C)ccc2C)CC1 (stereo not drawn)	2.9µM*	6%	-2%	1	2%	u
C/C(=N\NC(=O)c1ccc2c(c1)OCO2)c1cccnc1	x	21%	-7%	95	18%	x
Cc1cc(N2CCN(C)CC2)ccc1NC(=O)c1ccc(-c2ccc(Cl)cc2)o1	u	14µM*	4.1µM*	u	u	u
Cc1cccc(N2CCN(C3=NC(=O)/C(=C\c4cn[nH]c4-c4ccccc4)S3)CC2)c1	1%	1%	12µM*	-31	5.2µM*	-3%
CCOc1cc(/C=N/NC(=O)c2ccc(O)cc2)ccc1Oc1nc(Cl)ncc1F	x	-21%	26%	-71*	u	x
SMILES	Marburg entry inh	HCV inh	Pf growth 96h	HCMV inh	Pf growth 48h	Lassa entry inh
CCOc1ccc(NC(=O)c2cc3c(C)nn(-c4ccccc4)c3s2)cc1	12%[46.1 µM]	x	x	-66*	x	-2%[46.1 µM]
O=C(Nc1ccc2c(c1)OCCO2)c1oc2ccccc2c1NC(=O)C1CC1	u	u	-21%	-19	-19%	12%
CCOC(=O)N1CCN(C(=O)C(CC(C)C)NS(=O)(=O)c2ccc(C)cc2)CC1 (stereo not drawn)	x	22%	0%	-2	-13%	x
CC1(Oc2ccccc2-c2ccn[nH]2)CCN(Cc2ccc(OC(F)(F)F)cc2)C1 (stereo not drawn)	x	x	x	-2	x	x
O=C(Nc1cccc(C(F)(F)F)c1)c1cc(-c2ccc(Cl)cc2)on1	-1%[46.1 µM]	x	x	-10	x	3%[46.1 µM]
COc1ccccc1CNC(=O)C(NC(=O)c1ccccc1)C(C)C (stereo not drawn)	x	10%	-5%	7	13µM*	x
COc1ccc(C(=O)C(=O)N2CCN(C(=O)OCc3ccccc3)CC2)cc1	x	x	x	-30	x	x
CCSc1nnc2c(n1)[nH]c1c(C)cccc12	u	32µM*	x	u	x	-11%
CCc1ccc(-c2nc(CN3CCC(C(=O)N4CCN(c5ccccc5)CC4)CC3)c(C)o2)cc1	u	u	1.9µM*	u	12%	u
NC(=O)C1CCCN(C(=O)c2[nH]c(C(F)(F)F)nc2-c2ccccc2)C1 (stereo not drawn)	x	x	x	-27	x	x
CC(=O)Nc1ccc(S(=O)(=O)Oc2cccc(N3C(=O)C4CC=CCC4C3=O)c2)cc1 (stereo not drawn)	2%	-29%	2.3µM*	-25	x	-3%
Clc1ccc(-c2nnn3c2nc(NC2CCCCC2)c2ccccc23)cc1	6%[46.1 µM]	x	x	14	x	-10%[46.1 µM]
Cc1nnc(N2CCC(C(=O)NCCc3ccccc3)CC2)c2nn(-c3ccc(Cl)cc3)c(C)c12	x	x	x	-11	x	12%[46.1 µM]
Cc1nn(Cc2ccc(Cl)cc2Cl)c(C)c1NC(=O)CCl	u	13µM*	10µM*	u	0.59µM*	u
COc1ccc(-n2c(O)c(/C=N/NS(=O)(=O)c3ccc(C)c([N+](=O)[O-])c3)c3ccccc3c2=O)cc1OC	x	1%	12µM*	-17	u	x
CC(C)c1ccc(S(=O)(=O)N2CCN(CC(=O)Nc3ccccc3C(F)(F)F)CC2)cc1	x	x	x	3	x	7%[46.1 µM]
c1ccc(C(c2ccccc2)c2noc(CN3CCC(c4ccncc4)CC3)n2)cc1	u	0%	u	11	10µM*	u
COc1cc(OC)c(NC(=O)c2cc(C)nc3c2c(C)nn3-c2ccc(C)cc2)cc1Cl	x	x	x	26	x	u
Cc1cccc(-n2c(=O)c3c4c(sc3n3cnnc23)CCCC4)c1	1%[46.1 µM]	x	x	-21	x	12%[46.1 µM]
COc1ccccc1C1CC(=O)Nc2cc(C)c(C)cc21 (stereo not drawn)	u	u	13µM*	-5	-21%	u
COc1cc([C@@H]2C(C#N)=C(N)Oc3cc(C)n(CCN4CCOCC4)c(=O)c32)cc(OC)c1OC	0%	x	x	x	x	x
COc1ccc(C2c3ccc(O)cc3Oc3ncn4nc(-c5ccccn5)nc4c32)cc1 (stereo not drawn)	x	-13%	u	-37	u	x
CCOC(=O)c1c(-c2ccccc2)oc2ccc(OC)cc12	28%	11µM*	x	9	23%	-1%
